The record followed here is PubChem BioAssay.

Results filed as inconclusive are left out. Activity calls are given as the source filed them.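 The calls were made as follows, unless noted: active = viability at or below 30% in both replicate assays; inconclusive = viability at or below 30% in just one of the two assays; inactive = the rest.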

Test [1] in a line: reducers of endogenous Her2 protein level, primary screen, SKBR3 breast tumor cells, AlphaScreen, ATP viability (AID 461;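 active = Her2 level under about 52% in both replicate screens, with viability over 70% of control, limit read from the data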;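 as to Her2 level: lower value means less Her2 protein in the cells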;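 as to viability: percent of carrier control wells set as 100% viability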). Conditions: 18-24 h, measured here: SKBR3 viability, ATP luminescence, at 10 µM. Background: Alpha assays give light when donor and acceptor beads are brought close together.
Test [2] concerns the target Receptor tyrosine-protein kinase erbB-2 (Homo sapiens) (UniProt P04626). The description is as above. Conditions: 18-24 h, at 10 µM, stronger effect = lower value.
The nature of test [3]: SK-BR-3 cell growth inhibitors, pilot screen, 24 h, human (AID 572;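 active = viability at or below 10% of carrier control in both of two separate runs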;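 also: compound exposure lasted between 18 and 24 h rather than exactly 24 h; 100% = carrier-treated control wells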). The following applies: SK-BR-3 viability, CellTiter-Glo luminescence, at 10 µM, stronger effect = lower value. For orientation: ATP-based viability assays read luminescence as a measure of living cells.
Test [4] can be described thus: HUVEC growth inhibition – cell-based, human, primary screen (AID 575).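 Also: 100% = median of untreated cell wells with 0.1% DMSO on each plate.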 The following applies: HUVEC proliferation, CellTiter-Glo luminescence, 72 h; at 10 µM; stronger effect = lower value.
A short description of test [5]: growth inhibitors of H69AR lung tumor, primary screen, human, duplicate replicates (AID 580;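 active = viability at or under a set limit in both replicates, limit being median viability minus 3 SD, cut at about 48% in these data, passing the limit was not always enough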;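 also: 100% = mean luminescence of untreated wells and 0% = no signal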). Conditions: H69AR lung tumor cells viability, ATP luminescence, 72 h; at 10 µM; stronger effect = lower value.
Test [6] is described as follows: reversal of MRP1-mediated doxorubicin resistance, pilot screen, H69AR cells, doxorubicin co-treatment (AID 601;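 active = viability loss from added drug above about 55%, and viability with drug at most 40%, in both replicates, limit read from the data, passing the limit was not always enough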). Conditions: CellTiter-Glo, 72 h, at 10 µM; for differential viability (reversal): stronger effect = higher value.
Test [7] is described as follows: 384-well plate pilot, post-Golgi transport modulator project, inhibition of yeast transport mutant growth (AID 636; in the data active = inhibition above about 31%). The following applies: absorbance 615 nm, about 18 h, stronger effect = higher value.
Test [8] can be described thus: growth suppression of yeast trafficking mutant, preliminary HTS, modulators of trafficking downstream of Golgi apparatus project, 1536-format plate, OD 615 nm (AID 637; in the data active = inhibition above about 30%). Conditions: yeast transport mutant growth, absorbance 615 nm, 18 h; stronger effect = higher value.
The nature of test [9]: OD615 S. cerevisiae growth inhibition, permissive medium, pilot counter-assay, permissive growth control for S. cerevisiae lifespan shortening project (AID 705;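 active = growth inhibition above 25% in both replicates, a cutoff set 3 SD above the mean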). Conditions: OD615, 24 h, at 10 µM, stronger effect = higher value.
Test [10] is described as follows: Restrictive medium S. cerevisiae growth inhibition, OD615, pilot screen of yeast lifespan reduction project, restrictive growth control (AID 706;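 active = growth inhibition above a set limit, 3 SD over mean compound inhibition, in both replicates, cut at about 43% in these data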;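 also: modified DeaD lifespan yeast strain shifted to restrictive glucose medium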). The following applies: OD615, 48 h, at 10 µM, stronger effect = higher value.
The nature of test [11]: viability gain of MRP-1-high H69AR cells under doxorubicin, pilot screen, MRP-1 activator project, CellTiter-Glo, duplicate (AID 807;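 active = viability increase at or above a cutoff of the median across tested compounds plus 3 SD, cut at about 8.5% in these data, passing the limit was not always enough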;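 also: compound pretreatment 18-22 h then 72 h combined with doxorubicin; 0% = doxorubicin alone and 100% = vehicle without doxorubicin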). The following applies: H69AR viability with doxorubicin, CellTiter-Glo luminescence; at 10 µM; stronger effect = higher value.
A short description of test [12]: growth suppression of beta-catenin knockout HCT116, pilot screen, human colon tumor cells (AID 823;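 active = cell viability at or below a set limit in both duplicate runs, the limit being the all-compound median minus 4 SD, cut at about 23% in these data, passing the limit was not always enough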;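 also: 0% = wells killed by 20 µM Hyamine and 100% = untreated DMSO cell wells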). Conditions: CellTiter-Glo, 60 h, at 10 µM, stronger effect = lower value.
Test [13] is described as follows: growth suppression of PTEN-deleted HCT116, pilot screen, cell-based, HCT116 clonal line, CellTiter-Glo (AID 824;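 active = viability at or below 27.92% in each of two runs, the all-compound median minus 4 SD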;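 also: 0% = 20 µM Hyamine control and 100% = vehicle cell control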). Conditions: 60 h, at 10 µM, stronger effect = lower value.
The nature of test [14]: inhibitors of the yeast RAM network, pilot screen, dse1pr::URA3 reporter, 5-FOA selection (AID 869;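 active = inhibition over a set limit, the all-compound mean plus 3 SD, in both replicate runs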;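 also: 0% = DMSO wells with no growth and 100% = 10 µM 1-NA-PP1 with full growth; RAM network block rescues cells from 5-FOA so hits raise OD615 growth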). The following applies: S. cerevisiae dse1pr::URA3 5-FOA growth, OD615, 2 d; at 10 µM; stronger effect = higher value; strain carries analog-sensitive mutant Cbk1 kinase.
Test [15] can be described thus: RAM signaling pathway blockade in yeast – S. cerevisiae, Pdr1DBD-CYC8 efflux-inhibited sensitized strain, primary screen (AID 1298;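 active = RAM network inhibition above 8.4% in each of two replicates, 3 SD over the compound average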;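 also: 0% = DMSO untreated cells without growth and 100% = 10 µM 1-NA-PP1 full growth; higher means more yeast growth rescued from 5-FOA killing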). The following applies: S. cerevisiae cbk1-as DSE1-URA3 strain, 5-FOA growth OD615, 2 d; at 50 µM; stronger effect = higher value.
[16] abbreviates: H69AR cells + 2 uM doxorubicin, measured here: viability with 2 uM doxorubicin, stronger effect = lower value.
Where [17] appears, read: H69AR cells, compound alone cytotoxicity.

Sequence of Receptor tyrosine-protein kinase erbB-2 (Homo sapiens) (P04626 whole entry, looked up): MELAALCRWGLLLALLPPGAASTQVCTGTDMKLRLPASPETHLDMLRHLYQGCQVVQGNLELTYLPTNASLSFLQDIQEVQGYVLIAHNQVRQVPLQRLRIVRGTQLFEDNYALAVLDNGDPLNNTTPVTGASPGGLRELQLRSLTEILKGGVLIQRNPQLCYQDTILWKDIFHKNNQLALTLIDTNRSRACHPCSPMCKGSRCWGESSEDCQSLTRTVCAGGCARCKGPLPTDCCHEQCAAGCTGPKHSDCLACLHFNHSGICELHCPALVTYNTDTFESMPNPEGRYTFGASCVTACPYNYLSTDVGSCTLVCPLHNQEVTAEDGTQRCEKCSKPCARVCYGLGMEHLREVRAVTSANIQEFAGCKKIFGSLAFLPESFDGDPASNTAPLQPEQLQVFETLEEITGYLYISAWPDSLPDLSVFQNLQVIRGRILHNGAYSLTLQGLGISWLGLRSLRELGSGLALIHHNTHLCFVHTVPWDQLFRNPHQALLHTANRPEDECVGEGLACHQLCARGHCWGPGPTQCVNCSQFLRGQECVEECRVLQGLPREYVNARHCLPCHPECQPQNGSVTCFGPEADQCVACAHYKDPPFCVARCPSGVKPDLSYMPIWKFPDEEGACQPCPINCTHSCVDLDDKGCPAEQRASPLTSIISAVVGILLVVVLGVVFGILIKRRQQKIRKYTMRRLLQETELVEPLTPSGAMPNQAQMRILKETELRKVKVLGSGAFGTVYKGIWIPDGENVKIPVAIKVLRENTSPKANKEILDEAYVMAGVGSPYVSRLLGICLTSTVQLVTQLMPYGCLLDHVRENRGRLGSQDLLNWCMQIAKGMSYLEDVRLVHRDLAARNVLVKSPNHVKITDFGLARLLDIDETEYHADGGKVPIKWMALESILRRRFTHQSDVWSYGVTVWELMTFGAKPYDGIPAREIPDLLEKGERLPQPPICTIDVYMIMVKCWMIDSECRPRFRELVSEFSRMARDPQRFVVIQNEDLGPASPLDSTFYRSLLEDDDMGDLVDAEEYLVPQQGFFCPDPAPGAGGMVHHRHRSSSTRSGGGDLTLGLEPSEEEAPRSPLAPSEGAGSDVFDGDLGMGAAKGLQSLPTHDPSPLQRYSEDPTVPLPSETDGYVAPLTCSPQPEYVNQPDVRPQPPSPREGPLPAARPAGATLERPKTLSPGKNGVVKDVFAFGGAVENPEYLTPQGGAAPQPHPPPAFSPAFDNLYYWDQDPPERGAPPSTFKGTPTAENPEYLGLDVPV

By viability is commonly meant a read-out of living cells in per cent, often relative to untreated cells. Broadly, the inhibition is the drop in the measured response relative to a control, in per cent. Consider `Cc1onc(-c2ccccc2Cl)c1C(=O)Nc1cnn(Cc2ccccc2)c1`, for which the viability in [1] is 88.5%; in [3], 88.5% (inactive); in test [4] it was 73.6% (inactive); in test [5], 81.5% (inactive); in test [6] (setting [16]) it was 86.9%; in test [6] (setting [17]), 81.5%. The viability in test [12] was 83.2% (inactive); in [13] it was 73% (inactive). Besides, in test [2], the Her2 level is 98% (inactive). For the same compound, the differential viability (reversal) in test [6] (H69AR cells + 2 uM doxorubicin) was -5.4% (inactive). The inhibition in test [7] was -5.73% (inactive); in test [8], 0.33% (inactive); in test [14], 1.07% (inactive). Further, the values for the growth inhibition in test [9] and in [10] were -12.3% (inactive) and -9.34% (inactive), respectively. Moreover, the viability increase in [11] is 1.54% (inactive). The RAM network inhibition in [15] was 2.37% (inactive).
On to `CCOC(=O)C1=C(C)Nc2nnnn2C1c1ccc(OC)c(Br)c1` (stereo not given), for which the viability was 106% in [1]; 106% (inactive) in test [3]; 87.7% (inactive) in test [4]; 93.3% (inactive) in [5]; 97.8% in [6] (setting [16]); 93.3% in [6] (setting [17]). Moreover, the viability in [12] was 92% (inactive); in test [13] it was 90.7% (inactive). For the same compound, the Her2 level in test [2] is 106% (inactive). Moreover, in [6] (H69AR cells + 2 uM doxorubicin), the differential viability (reversal) is -4.47% (inactive). Also, the results for the inhibition in test [7], in test [8] and in test [14] were 5.07% (inactive), 14.8% (inactive) and 3.05% (inactive), respectively. Besides, the growth inhibition in test [9] was -8.85% (inactive); in test [10], 2.52% (inactive). For the same compound, in test [11], the viability increase is -2.62% (inactive). Besides, in [15], the RAM network inhibition is 0.79% (inactive).
Take `Cc1nc2ccccc2c2oc(C(=O)NCCCN3CCCC3=O)cc12`: the viability in test [1] was 91%; in test [3], 91% (inactive); in test [4], 84.3% (inactive); in test [5] it was 91.8% (inactive); in [6] (setting [16]) it was 77.9%; in [6] (setting [17]), 91.8%. Further, the results for the viability in [12] and in test [13] were 94.5% (inactive) and 96.8% (inactive), respectively. The Her2 level in test [2] was 97.5% (inactive). The differential viability (reversal) in test [6] (H69AR cells + 2 uM doxorubicin) was 13.9% (inactive). Further, the inhibition in test [7] was -5.73% (inactive); in test [8], -2.62% (inactive); in [14], 1.9% (inactive). Further, the growth inhibition in test [9] was -0.475% (inactive); in [10], -1.4% (inactive). Also, the viability increase in test [11] is -1.47% (inactive). In [15], the RAM network inhibition was 6.62% (inactive).
Turning to `CCOC(=O)c1c(C)n(C)c2c(C)cc(O)c(OC(C)=O)c12`, the viability in [1] is 93%; in test [3], 93% (inactive); in test [4], 103% (inactive); in [5], 101% (inactive); in test [6] (setting [16]) it was 87.3%; in test [6] (setting [17]), 101%. Besides, the viability in test [12] was 78.5% (inactive); in test [13], 86.8% (inactive). Besides, the Her2 level in test [2] is 83.5% (inactive). Besides, in test [6] (H69AR cells + 2 uM doxorubicin), the differential viability (reversal) was 13.4% (inactive). Further, the figures for the inhibition in test [7], in [8] and in [14] were -3.9% (inactive), 0.5% (inactive) and 1.42% (inactive), respectively. In addition, the figures for the growth inhibition in test [9] and in test [10] were -11.9% (inactive) and -6.75% (inactive), respectively. For the same compound, in [11], the viability increase was -5.24% (inactive). Also, in test [15], the RAM network inhibition is 1.23% (inactive).
As for `CC(C)CCN(C)C1CCN(S(=O)(=O)c2ccc(F)cc2)CC1`, the viability in test [1] was 87%; in test [3], 87% (inactive); in test [4] it was 107% (inactive); in [5] it was 81% (inactive); in test [6] (setting [16]), 91.6%; in test [6] (setting [17]) it was 81%. The viability is 97.6% (inactive) in [12] and 98.5% (inactive) in test [13]. In addition, the Her2 level in test [2] is 104% (inactive). In addition, in test [6] (H69AR cells + 2 uM doxorubicin), the differential viability (reversal) was -10.5% (inactive). In addition, the inhibition in test [7] is -1.87% (inactive); in [8] it was -4.33% (inactive); in test [14] it was 0.875% (inactive). The growth inhibition in test [9] was -7.46% (inactive); in test [10] it was 10.4% (inactive). Moreover, in test [11], the viability increase is -2.68% (inactive). In test [15], the RAM network inhibition is 4.65% (inactive).
